Results on 24 molecules are retold here after PubChem BioAssay (NCI).

About 79,000 compounds went through this panel and 15% of them were active in at least one assay; those are over-represented in the sample as a whole. Unmarked numbers belong to inactive results. The source made the active and inactive calls. No stated cut-off is given here; in the data, active means growth inhibition above about 70%; inactive means the rest.

Test [1] can be described thus: NCI Yeast Anticancer Drug Screen. Data for the rad50 strain (AID 155).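 Further: 0% = growth of vehicle-only cultures of the same strain.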 Particulars: S. cerevisiae rad50 strain growth inhibition; at 50.0 µM; active compounds read high. Summed up:
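Cells are treated with compound, grown, and their growth is then scored against vehicle-only cultures of the same repair-deficient yeast strain.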

Test [2] can be described thus: NCI Yeast Anticancer Drug Screen. Data for the mec2-1 strain (AID 157). Particulars: S. cerevisiae mec2-1 strain, at 50.0 µM, active compounds read high. Summed up:
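Yeast mec2-1 mutant treated with compound. Readout: growth inhibition vs vehicle controls.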

Test [3] in a line: NCI Yeast Anticancer Drug Screen. Data for the sgs1 mgt1 strain (AID 161).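 Further: 0% = growth of cultures given vehicle only.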 Particulars: S. cerevisiae sgs1 mgt1 strain, at 50.0 µM, active compounds read high. Summed up: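 Mutant yeast exposed to compound; growth scored against vehicle-only wells.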
Test [4] can be described thus: NCI Yeast Anticancer Drug Screen. Data for the bub3 strain (AID 167). Conditions: S. cerevisiae bub3 mutant strain, at 50.0 µM, active compounds read high. Put shortly:
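Part of a panel of yeast mutants defective in DNA damage repair or cell cycle regulation. Each strain is grown with compound, and inhibition is calculated relative to solvent-treated cultures.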

Test [5] in a line: NCI Yeast Anticancer Drug Screen. Data for the mlh1 rad18 strain (AID 175). Particulars: S. cerevisiae mlh1 rad18 strain growth inhibition; at 50.0 µM; active compounds read high. Put shortly: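 Yeast w/ defined DNA-repair lesions; compound exposure; growth vs vehicle controls → % inhibition.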
The nature of test [6]: NCI Yeast Anticancer Drug Screen. Data for the cln2 rad14 strain (AID 165).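 Further: 0% = growth equal to vehicle treated cultures.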 Particulars: S. cerevisiae cln2 rad14 strain, at 50.0 µM, active compounds read high. Put shortly: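 cln2 rad14 yeast strain; compound exposure; growth inhibition read vs vehicle controls.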

In the case of `O=C([CH-]C(=O)c1ccccc1)c1ccccc1.[CH2-]C.[CH2-]C.[Tl+3]`, the growth inhibition was 52.3% in test [1]; 35.6% in test [2]; 37.2% in test [3]; 60.1% in test [4]; 55.1% in test [5].
The like results for `COc1ccc(N)cc1N` were, in that order, 6.8%, 18.1%, 5.5%, 25.5% and 11.1%.
Taken in the same sequence, the figures for `C=CC1CN2CCC1CC2C(O)c1ccnc2ccccc12` (centres undefined) were 11.9%, -3.7%, 5.95%, 20.1% and 4.1%.
The like results for `BrCC[N+]12CCCN1CCC2` were, in that order, -7.95%, -31.4%, 3.25%, -7.05% and -31.3%.
For `COc1ccc(N)cc1OC`, the growth inhibition was -2.15% in test [1]; 1.35% in test [2]; -4.8% in test [3]; 6.7% in test [4]; -5.4% in test [5].
Taken in the same sequence, the figures for `Nc1cccnc1` were -29.1%, -35.5%, 23.8%, -23.6% and -5.65%.
Taken in the same sequence, the figures for `CO[C@H]1C=CC2=CCN3CCC4=C(CC(=O)OC4)[C@]23C1` were -9.3%, -18.9%, -3.6%, -21.9% and -15.4%.
Taken in the same sequence, the figures for `O=C(CC(=O)c1ccccc1)c1ccccc1.[Tl]` were 96.2% (active), 91.5% (active), 97.5% (active), 88.7% (active) and 98.1% (active).
Consider `CC(Cc1cccc2c1Nc1ccccc1S2)N(C)CCO` (centres undefined), for which the growth inhibition in test [1] is -60.2%; in test [2], -40.5%; in test [6], -5.25%; in test [4], -25.4%; in test [5], -30.1%.
The like results for `CC1(c2cccc(N(CCCl)CCCl)c2)NC(=O)NC1=O` (centres undefined) were, in that order, 25.1%, 27.4%, 3.9%, 19.9% and 40.4%.
The like results for `O=[N+]([O-])c1ccc(/C=C/c2cc(Cl)ccc2S(=O)(=O)F)c(Cl)c1` were, in that order, 2.6%, -0.85%, 13.4%, 12.9% and -4.35%.
Turning to `Nc1nc(-c2cccc(S(=O)(=O)F)c2)cs1`, the growth inhibition was 42.5% in test [1], 20.8% in test [2], 41.5% in test [6] and 51.1% in test [4].
On to `NC(=O)c1cc([N+](=O)[O-])c([N+](=O)[O-])cc1N(CCCl)CCCl`, for which the growth inhibition in test [1] was 14.4%; in test [2], 8.95%; in test [6], 0.4%; in test [4], -3.8%; in test [5] it was 13.3%.
For the molecule `[CH3][Sn]([Cl])([Cl])[c]1ccccc1`, the growth inhibition was -22.9% in test [1]; 2.05% in test [2]; -18.5% in test [6]; -12.8% in test [4]; 1.6% in test [5].
Turning to `CCC(C)OP(=S)(S)OC(C)CC.[Zn+2]` (centres undefined), the growth inhibition in test [1] was 1.8%; in test [2] it was 22.3%; in test [6] it was -5.55%; in test [4], 25.2%; in test [5] it was -5.95%.
Taken in the same sequence, the figures for `COc1ccc(O)c2c(=O)c3c(OC)cc4c(c3oc12)[C@@H]1C=CO[C@@H]1O4` were 16.6%, -29.6%, -2.9%, -9.65% and 9.2%.
The like results for `CO[C@H](C)[C@](O)(C(=O)OCC1=CCN2CC[C@@H](O)[C@H]12)C(C)C` were, in that order, -11.4%, -37.6%, 1.25%, -23.8% and -13.6%.
Regarding `O=C(CF)Nc1ccc([N+](=O)[O-])cc1`, the growth inhibition in test [1] is -12.4%; in test [2] it was -7.25%; in test [6], -15.7%; in test [4], 0.2%; in test [5], 9.1%.
Taken in the same sequence, the figures for `CC(=N\O)/C(C)=N/O.CC(=N\O)/C(C)=N/O.CC(=N\O)/C(C)=N/O.CC(=N\O)/C(C)=N/O.[Cu].[Cu]` were -7.15%, 12.9%, -8.2%, -13.9% and -4.2%.
Taken in the same sequence, the figures for `CC(C)(Br)[N+](=O)[O-]` were 9%, -3.55%, 10.2%, 10.8% and 1.8%.
Consider `CCOC(=O)C(C)(Br)CC` (centres undefined), for which the growth inhibition is -19.4% in test [1]; -3.25% in test [2]; -17.4% in test [3]; -22.1% in test [4]; -7.8% in test [5].
Turning to `CCCCCCCCSP(SCCCCCCCC)SCCCCCCCC`, the growth inhibition in test [1] is -11.8%; in test [2], -0.1%; in test [6] it was 2.7%; in test [4] it was 1.25%; in test [5], 0.9%.
Regarding `Cc1cc(S(=O)(=O)F)ccc1NC(=O)/C=C/c1ccc([N+](=O)[O-])cc1`, the growth inhibition in test [1] is 8.95%; in test [2] it was 4%; in test [6] it was 0.55%; in test [4], 21.4%; in test [5] it was -8.15%.
Taken in the same sequence, the figures for `Clc1ccc(C(Cl)(Cl)Cl)c(Cl)c1` were 9%, 6.35%, -15.8%, 17.9% and 20.4%.
